# Experimental data as given in article PMC4336329 (PLoS ONE, 2015).
# The whole screen tested about 310,000 compounds, of which about 14,000 (4.5%) showed an effect of 50% or more. Effects have a minus sign here. The sample holds strong results, similar compounds and a random draw of the others, so the mix is not that of the screen.
# Target: human ether-à-go-go-related gene (hERG) potassium channel (human, UniProt Q12809)
# Assay: primary screen, population patch clamp on CHO cells stably expressing hERG; higher = less effect of the substance
# 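Further: peak tail current of the secondary pulse compared with the same well before compound.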
# Chain of human ether-à-go-go-related gene (hERG) potassium channel (Q12809 whole entry, looked up): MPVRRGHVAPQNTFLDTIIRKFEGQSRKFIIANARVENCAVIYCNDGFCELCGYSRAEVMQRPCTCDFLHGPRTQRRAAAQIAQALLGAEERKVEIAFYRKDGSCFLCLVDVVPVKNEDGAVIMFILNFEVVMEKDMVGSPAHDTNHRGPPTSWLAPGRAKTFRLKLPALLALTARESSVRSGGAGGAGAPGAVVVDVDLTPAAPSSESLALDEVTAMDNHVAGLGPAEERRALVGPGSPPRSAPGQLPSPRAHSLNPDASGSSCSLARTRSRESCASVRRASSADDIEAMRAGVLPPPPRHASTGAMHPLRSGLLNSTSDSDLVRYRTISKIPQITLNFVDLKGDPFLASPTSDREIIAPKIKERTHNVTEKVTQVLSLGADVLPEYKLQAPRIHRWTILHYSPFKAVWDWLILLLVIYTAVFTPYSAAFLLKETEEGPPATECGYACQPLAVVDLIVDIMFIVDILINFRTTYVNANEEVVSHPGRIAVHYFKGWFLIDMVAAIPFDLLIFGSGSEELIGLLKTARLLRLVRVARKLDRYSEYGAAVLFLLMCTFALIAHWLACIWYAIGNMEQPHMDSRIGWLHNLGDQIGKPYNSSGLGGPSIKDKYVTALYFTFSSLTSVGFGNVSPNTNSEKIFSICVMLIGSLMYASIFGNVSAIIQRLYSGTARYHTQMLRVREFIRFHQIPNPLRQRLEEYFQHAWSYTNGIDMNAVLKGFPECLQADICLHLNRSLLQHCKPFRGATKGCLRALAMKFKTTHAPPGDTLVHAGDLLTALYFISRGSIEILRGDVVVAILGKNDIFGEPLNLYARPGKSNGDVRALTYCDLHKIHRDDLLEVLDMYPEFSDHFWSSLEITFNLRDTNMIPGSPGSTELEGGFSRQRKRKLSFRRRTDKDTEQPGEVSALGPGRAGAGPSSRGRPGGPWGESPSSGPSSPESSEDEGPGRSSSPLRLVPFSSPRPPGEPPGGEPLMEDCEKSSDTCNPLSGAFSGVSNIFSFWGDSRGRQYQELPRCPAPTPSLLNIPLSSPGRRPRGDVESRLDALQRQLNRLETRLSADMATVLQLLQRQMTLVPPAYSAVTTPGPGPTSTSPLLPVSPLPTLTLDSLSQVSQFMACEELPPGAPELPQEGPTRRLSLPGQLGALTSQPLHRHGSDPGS
row,Structure (SMILES),"hERG current change (%, negative = inhibition) at 10uM"
1,O=C(CCCOc1ccc(Cl)cc1)Nc1nncs1,-28.9%
2,O=S(=O)(c1ccccc1)N1CCN(Cc2ccccc2)CC1,19.3%
3,C=CCN1C(=O)/C(=C/C=C2/N(CC)c3ccc(S(=O)(=O)N(C)C)cc3N2CC)SC1=S,-56%
4,O=C(NC1CCCCC1)c1ccc(-c2cccc([N+](=O)[O-])c2)o1,12.4%
5,CCN(CC(=O)NCc1ccc(Cl)cc1)C(=O)c1cccc(S(=O)(=O)Nc2ccc(OC)cc2)c1,-0.458%
6,C=C(C)C1Cc2c(C)nn(-c3ccccn3)c2C1 (centres unmarked),11%
7,COc1ccc(C2=NCC(=O)N(CC(=O)NCc3ccco3)c3sc4c(c32)CCCC4)cc1OC,-17.3%
8,Cc1cc(Nc2cccc([N+](=O)[O-])c2)c2cccc(C)c2n1.Cl,-77.3%
9,CCOC(=O)C1(Cc2cccc(OC)c2)CCN(CC=C(C)C)CC1,-22%
10,COc1ccc(C(=O)N/C(=C\c2cc(OC)c(OC)cc2[N+](=O)[O-])C(=O)NCCO)cc1,17.3%
11,O=C(Nc1cc(Cl)ccc1C(=O)O)c1ccc(CN2C(=O)c3ccccc3C2=O)cc1,20.7%
12,Cn1c(CC(=O)Nc2ccccc2Cl)nnc1SCC(=O)NC1=NCCS1,14.7%
13,COc1ccc(Cl)cc1NC(=O)C1CC(=O)N(c2ccc(F)cc2)C1 (centres unmarked),4.41%
14,CCCCCCc1cc2cc(C(=O)NCc3ccccc3)c(=N)oc2cc1O,5.76%
15,O=C(c1cc(C2CC2)nc2ccccc12)N1N=C(C(F)F)CC1(O)C(F)F (centres unmarked),-18.3%
16,CCOC(=O)c1ccc(Oc2nc(OC)nc(N(C)C)n2)cc1,6.27%
17,Cc1ccc2nc(SCC(=O)NCc3ccco3)[nH]c2c1,-0.695%
18,CN(c1ccccc1)c1nc(-n2ccnc2)nc(-n2ccnc2)n1,-67.7%
19,Cc1cc(C)cc(Oc2ccc(-c3nnc(-c4ccccc4)o3)cc2[N+](=O)[O-])c1,7.94%

row,Structure (SMILES),"hERG current change (%, negative = inhibition) at 10uM"
1,CN1CCN(Cc2cccc(Oc3ccc(Cl)cc3)c2)CC1,1.98%
2,Cc1cccc2cc3c(N)c(C#N)sc3nc12,21.5%
3,O=C(O)c1ccccc1CSc1nnnn1-c1ccccc1,12.6%
4,Cc1nc(Cl)c2oc3ccccc3c2n1,9.28%
5,CCOC(=O)c1c(-c2ccccc2)oc2cc(CN(C)C)c(O)c(CN(C)C)c12,-41.5%
6,O=C(CCn1nc(-c2ccccc2)ccc1=O)N1CCN(c2ccccc2)CC1,-11.2%
7,O=C(CO/N=C/c1ccc(OC(F)F)cc1)NCc1cccs1,-62.6%
8,Cc1ccc(NC(=O)COC(=O)COc2ccc3ccc(=O)oc3c2)cc1[N+](=O)[O-],3.51%
9,O=C(c1ccc(S(=O)(=O)c2ccccc2Cl)c([N+](=O)[O-])c1)N1CCCCCC1,-11%
10,Cc1ccsc1C(=O)C1CCCN(Cc2cccc(-n3cccn3)c2)C1 (centres unmarked),-65.4%
11,CC(O)c1nc2ccccc2n1CCCOc1ccccc1 (centres unmarked),-7.48%
12,COc1ccc(CNC(=O)COC(=O)c2ccc(OCc3c(C)noc3C)cc2)cc1OC,13.8%
13,Cc1ccc(C)c(C(=O)COC(=O)c2cc(Cl)nc3ccccc23)c1,26.4%
14,CCN(CC)C1CCN(C(=O)c2cc(COc3ccc(F)cc3Cl)on2)C1 (centres unmarked),-70%
15,COC(=O)C1=C(Nc2ccc(OC)cc2)C=C(C)C(C(=O)OC)C1c1ccc(C)cc1 (centres unmarked),18.9%
16,Cc1cc(N2CCN(S(=O)(=O)c3ccc(C)c(C)c3)CC2)c2ccccc2n1,-64.6%
17,Cc1ccc(Nc2c(-c3ccccn3)nc3cc(C)ccn23)cc1,-48.1%
18,Cc1ccc(S(=O)(=O)/N=C(/c2ccccc2)N(C)C)c(C)c1,12.7%
19,Cc1cccc(C(=O)N2CCCC(Nc3ccc(C(C)C)cc3)C2)n1 (centres unmarked),0.95%

row,Structure (SMILES),"hERG current change (%, negative = inhibition) at 10uM"
1,Cn1cnnc1SCc1ccccc1[N+](=O)[O-],13.7%
2,NC(=O)C(=O)N/N=C/c1c2ccccc2cc2ccccc12,-11.1%
3,CCn1nnnc1NCc1ccc(Cl)cc1,9.44%
4,CN(C)CCCN(C(=O)c1ccc(S(=O)(=O)N(C)C2CCCCC2)cc1)c1nc2ccc(F)cc2s1.Cl,-71.9%
5,O=[N+]([O-])c1ccc(S(=O)(=O)NCCCc2ccccc2)cc1,-64.6%
6,CN(C)CC1CCCCC1OC(=O)c1ccc(Cl)c(Cl)c1.Cl (centres unmarked),-52.1%
7,O=[N+]([O-])c1ccc(N2CCN(S(=O)(=O)c3ccc(Cl)cc3)CC2)cc1NCc1cccnc1,2.59%
8,Cc1nn(C)c(C)c1NC(=O)/C(C#N)=C\N(C)C,12.6%
9,O=C(COc1ccc2oc(-c3ccccc3)cc(=O)c2c1)Nc1ccccc1,-2.43%
10,COc1cc(/C=N/NC(=O)Cc2ccccc2)ccc1Oc1ccc([N+](=O)[O-])cc1[N+](=O)[O-],1.03%
11,O=C(Nc1ccc(Br)cc1)C1C2C=CC3(O2)C1C(=O)N(CCN1CCOCC1)C3C(=O)NC1CCCCC1 (centres unmarked),-3.6%
12,CCCCCCn1c(CN2CCCCC2C)nc2c1c(=O)n(C)c(=O)n2C (centres unmarked),-60.5%
13,COc1ccc(-n2c(SCC(=O)O)nc3sc4c(c3c2=O)CCCC4)cc1,20.3%
14,COc1ccccc1OCC(=O)NCC(C)NC(=O)COc1ccccc1OC (centres unmarked),4.93%
15,CCN(CC)S(=O)(=O)c1ccc(OC)c(NS(=O)(=O)c2ccc(F)cc2)c1,-10.5%
16,Cc1cccc(NC(=S)NC2CC3CCCC(C2)N3Cc2ccccc2)c1C (centres unmarked),-10.4%
17,COc1ccc(S(=O)(=O)N2CCN(CC(=O)Nc3ccccc3OC)CC2)cc1,-5.56%
18,CCOC(=O)CN1C(=O)N[C@@H](c2cccc(C(F)(F)F)c2)C(C(C)=O)=C1C,11.8%
